High-throughput results deposited in PubChem BioAssay by National Center for Advancing Translational Sciences (NCATS).
PKM2 activator: qHTS Assay for Activators of Human Muscle isoform 2 Pyruvate Kinase | purified PKM2, Kinase-Glo ATP luminescence, activation; response scale: 0% is enzyme alone, no compound | Potency, µM (doses to about 57.5 µM), without a hit: at the highest dose activation, most hits filed as activators | 260,000 compounds, 0.34% hits | AID 1631, 2009; active = well fitted activation curve with a large enough effect; inconclusive = small, poorly fitted or top-dose-only effect; inactive = no such curve, though single readings can be large or run the other way; also: potency is read from the fitted curve at half-maximal effect; nearly all actives have a fitted effect of over 55% in size
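Purified hPK-M2 (>95%) run at intermediate activity with 0.1 mM ADP and 0.5 mM PEP in 50 mM imidazole pH 7.2, KCl, MgCl2; 1 h room temperature. ATP formed read by Kinase-Glo luminescence; normalized to uninhibited and no-enzyme controls.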
CtBP-E1A blk: qHTS Assay for Inhibitors of the CtBP/E1A Interaction | CtBP / adenovirus E1A interaction (AlphaScreen) | AlphaScreen GST-E1A/His-CtBP binding, 1536-well; active compounds read low | activity change, % (concentration not given with the values) | 340,000 compounds, 0.49% hits | AID 651724, 2012
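In 5 uL wells, 23 nL compound meets equimolar GST-E1A and His-CtBP (5X stock 125 nM each) for 2 h, 37 °C. Beads (5X, 50 ug/mL) then 1 h, 37 °C, dark.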
MBNL1-CUG inh: qHTS Assay for Inhibitors of MBNL1-poly(CUG) RNA binding; Potency, µM (doses to about 57.5 µM), inactives show at the top dose activity change, negative = inhibition, hits mostly inhibitors; Muscleblind-like protein 1 (Homo sapiens), Q9NR56; 280,000 compounds, 0.036% hits; TR-FRET MBNL1-His/biotin-(CUG)12 binding, 665/545 ratio; active = well fitted inhibition curve with a large enough effect in the signal ratio, with a control signal flat, not every such curve was filed as active; inconclusive = small, poorly fitted or top-dose-only effect, or effect the other way, or a change in a side signal; inactive = no such curve, though single readings can be large or run the other way; the % refers to the signal ratio; also: potency is read from the fitted curve at half-maximal effect
Target sequence (Q9NR56 whole entry, looked up): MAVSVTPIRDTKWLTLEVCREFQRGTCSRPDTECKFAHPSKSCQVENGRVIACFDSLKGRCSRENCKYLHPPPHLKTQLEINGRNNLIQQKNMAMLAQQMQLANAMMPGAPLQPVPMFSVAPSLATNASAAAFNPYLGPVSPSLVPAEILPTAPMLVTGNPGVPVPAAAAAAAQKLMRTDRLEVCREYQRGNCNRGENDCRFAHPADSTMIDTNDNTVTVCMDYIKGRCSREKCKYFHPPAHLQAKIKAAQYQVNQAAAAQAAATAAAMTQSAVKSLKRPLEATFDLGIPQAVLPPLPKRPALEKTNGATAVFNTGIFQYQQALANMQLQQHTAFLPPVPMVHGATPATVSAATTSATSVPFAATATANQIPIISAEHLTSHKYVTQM
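His-tagged MBNL1 binding to biotinylated (CUG)12 RNA was measured by TR-FRET using terbium anti-His antibody (0.055 ng/ul final) and streptavidin-XL665 (5 nM final). Compounds were titrated 92 nM to 58 uM; 60 min at room temperature.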
Six1-Eya2 blk: qHTS Assay for Inhibitors of the Six1/Eya2 Interaction | Homeobox protein SIX1 (Homo sapiens) + Protein phosphatase EYA2 (Homo sapiens), … | AlphaScreen GST-Six1/His-Eya2 binding, biochemical; active compounds read low | activity change, % (concentration not given with the values) | 360,000 compounds, 0.56% hits
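AlphaScreen with GST-Six1 and His-Eya2 (5X mix: 250 nM and 500 nM), glutathione donor and nickel acceptor beads; buffer 50 mM Tris pH 8.0, 300 mM NaCl, 1 mM TCEP; 1 h at 37 C in the dark.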
Active calls of the source: *; ? = inconclusive; nt = not tested or not shown; ! = not active in a repeat; [ ] = remark or other dose. Only some compounds are listed: those with a hit (about 0.93% of all), similar ones and a draw of the others. Rule as the data show it, unless noted: active = activity change below about -65%; inconclusive = mostly about -30% to -63%; inactive = weaker than that. % is scaled to controls: 0 for no effect and ±100 for the full control effect.

SMILES	PKM2 activator	CtBP-E1A blk	MBNL1-CUG inh	Six1-Eya2 blk
CCCc1cc2c(n1CCO)C(C)C1CN(C(=O)c3ccccc3)C(C)(C(=O)OC)C21 (stereo not given)	1%	nt	nt	nt
O=C(N/N=C/c1c(O)n(Cc2ccccc2)c(=O)[nH]c1=O)c1ccccc1O	-13%	0	?	-89*
COc1ccc(Cn2c(O)c(/C=N/NC(=O)c3ccccc3)c(=O)[nH]c2=O)cc1	7%	-85*	2%	?
COC(=O)CSc1nc2sc3c(c2c(=O)n1C1CCCCC1)CCN(C)C3	11%	nt	?	nt
Cc1c(N=Cc2c(O)n(CCc3ccccc3)c(=O)[nH]c2=O)c(=O)n(-c2ccccc2)n1C	2%	-9	3%	-26
CCOc1ccc(-n2c(O)c(N=Nc3c(C)n(C)n(-c4ccccc4)c3=O)c(=O)[nH]c2=O)cc1	13%	-91*	?	-90*
NC(Cc1ccc(Cl)cc1)c1csc(Nc2ccccn2)n1 (stereo not given)	nt	-68*	nt	?
O=C(N/N=C/c1c(O)n(CCc2ccc(F)cc2)c(=O)[nH]c1=O)c1ccccc1	5%	-5	8%	-9
CC1=C(C(=O)O)N2C(=O)C(NC(=O)c3nn(C)cc3[N+](=O)[O-])C2SC1 (stereo not given)	0%	-24	?	7
O=C1NO[C@H]2[C@@H]1CN[C@@H]2C(=O)O	-3%	nt	nt	nt
Cc1cc(/C=C2\C(=O)NC(=O)N(c3ccc(Br)cc3)C2=O)c(C)n1-c1cc(C(=O)O)cc(C(=O)O)c1	nt	nt	7%	-84*
O=C1NC(=O)N(c2ccc3c(c2)OCO3)C(=O)/C1=C\c1ccc(-c2ccccc2C(=O)O)o1	25µM*	-1	9%	-10
CCN(CC)c1ccc(N=Cc2c(O)n(-c3ccccc3)c(=O)[nH]c2=O)cc1	12%	nt	?	-6
NC(Cc1ccccc1)c1csc(Nc2ccccn2)n1 (stereo not given)	nt	-90*	nt	-86*
COc1cc2c(cc1OC)-c1c3c(cc4c1[C@@H](C2)N(C)CC4)OCO3	0%	?	?	?
O=C(N/N=C/c1c(O)n(CCc2ccccc2)c(=O)[nH]c1=O)c1ccccc1O	1%	nt	-6%	?
COc1ccccc1/C=C1\C(=O)NC(=S)N(c2ccccc2)C1=O	nt	-3	3%	-3
Nc1c(C(=O)NCc2ccco2)c2nc3ccccc3nc2n1CCN1CCOCC1	4%	-73*	?	?
CC(=O)Nc1ccc(Cc2nc3ccccc3[nH]2)cc1	-36%	1	-15%	8
COc1ccc(N2C(=O)NC(=O)/C(=C/c3ccc([N+](=O)[O-])s3)C2=O)cc1	27%	nt	?	-73*
Cn1c(O)c(C(c2ccccn2)c2c(O)n(C)c(=S)n(C)c2=O)c(=O)n(C)c1=S	3%	-29	8%	?
N/C(=N\N=C\c1ccc(O)cc1O)N[N+](=O)[O-]	-4%	-83*	?	-74*
O=C(N/N=C/c1c(O)n(Cc2ccc(F)cc2)c(=O)[nH]c1=O)c1ccccc1O	1%	?	22%	-88*
COc1cc([C@@H]2c3cc4c(cc3[C@@H](OC)[C@H]3COC(=O)[C@H]23)OCO4)cc(OC)c1O	32µM*	6	-9%	1
COc1ccc(Cn2c(O)c(/C=N/NC(=O)c3ccccc3O)c(=O)[nH]c2=O)cc1	6%	-72*	-11%	-87*
SMILES	PKM2 activator	CtBP-E1A blk	MBNL1-CUG inh	Six1-Eya2 blk
CN(C)[C@@H]1C(=O)C(C(N)=O)=C(O)[C@@]2(O)C(=O)C3=C(O)c4c(O)cccc4[C@@](C)(O)[C@H]3[C@H](O)[C@@H]12	1%	-67*!	?	?
C=CCn1c(O)c(N=Nc2c(C)n(C)n(-c3ccccc3)c2=O)c(=O)[nH]c1=S	-13%	-87*	3%	-91*
COc1cc2c(cc1O)C[C@H]1NCCc3cc4c(c-2c31)OCO4	20%	-79*	?	-65*
Cc1ccc(NC(=O)COC(=O)/C=C/c2ccco2)cc1S(=O)(=O)N(C)C	?	-19	?	-11
CCN(CC)P(=O)(Nc1ccc([N+](=O)[O-])cc1)c1c(C)nn(CCC#N)c1NC(=O)c1ccc(Cl)cc1Cl (stereo not given)	0%	6	?	-3
COc1ccc(N2C(=O)/C(=C/C=C/c3ccccc3[N+](=O)[O-])C(=O)NC2=S)cc1	20µM*	-1	-4%	-16
